Test results: PubChem BioAssay AID493179 (National Center for Advancing Translational Sciences (NCATS), 2011)
Records with an inconclusive call do not appear. Active and inactive are the calls of the source. Calls come from the whole dose curve; as a rule, active = well fitted inhibition curve with a large enough effect; inconclusive = small, poorly fitted or top-dose-only effect; inactive = flat fitted curve, though single readings scatter.

test: Secondary Assay for General miRNAs Modulators and/or Inhibitors/Activators of miR-21: miR-30 Firefly Luciferase Assay for second round cherrypicks; details: HeLa miR-30 FLuc reporter, luminescence, 48 h; series mostly up to 38.3 µM; activity change, negative = inhibition: at the top concentration
Excerpt: MLPCN Grant: 1 R21 NS059478-01 Assay Provider: Qihong Huang, The Wistar Institute NCGC Assay Overview: MicroRNAs (miRNAs) are endogenously encoded small (~20-25 nucleotides), nonprotein-coding RNAs that are involved in post-transcriptional repression of target messenger RNAs (mRNAs) (Le and Hannon, 2004). Estimated to be involved in the regulation of 30% of all protein-coding mRNAs (Filipowicz et al., 2008), miRNAs play a significant role in many biological processes including cellular differentiation and tissue development (Ghildiyal and Zamore, 2009). […] Compounds active in the miR-21 FLuc assay were clustered using Leadscope and active chemical series were prioritized based on chemical properties, potential for medicinal chemistry optimization, and SAR. Within each chemical series, representative compounds were re-acquired to test for activity in a secondary assay based on the quality of their CRC, efficacy, and potency. The secondary assay to determine if compounds active in the miR-21 FLuc assay were potentially specific for miR-21 and were not general modulators of the miRNA pathway was another cell-based FLuc reporter gene assay, this time targeting miR-30. Compounds found active in both the miR-21 FLuc and miR-30 FLuc assays are not considered miR-21 specific compounds, and may be general miRNA modulators.
NCGC Assay Protocol Summary: Reagents: HeLa cells stably expressing firefly luciferase (FLuc) under the control of a CMV promoter (upstream) and a miR-30 binding sequence directly downstream of the gene. These cells also stably express miR-30. Control compounds used were compound C3 (provided by collaborator), N6-phenyladenosine (MP Biomedicals, 0215379625), and DMSO. Assay Summary: 6uL of HeLa miR-30-FLuc cells in assay buffer (DMEM, Invitrogen #21063-029; 10% FBS, HyClone #SH30071.03) were dispensed at 1000cells/well (1.7 x 10^5 cells/mL) into Greiner solid-white TC-treated 1536-well plates using a Multidrop Combi (Thermo Fisher Scientific). Plates were incubated for one hour at 37 degree Celsius, 95% humidity, 5% CO2. These assay plates were then treated with 23nL of compound or DMSO using a Kalypsys pin tool, which allows for delivery of a 24-point titration of each compound to the assay plate, with a final compound concentration ranging from approximately 40uM to 5pM. Assay plates were then incubated for 48 hours. After incubation, plates were allowed to come to RT for one hour prior to delivery of 3uL of 3X luciferase detection reagent. After a 15 minute incubation to allow for cell lysis, luciferase activity was measured using a ViewLux CCD imager (PerkinElmer), with an average exposure time of 2-12 seconds. Keywords: NIH Roadmap, MLPCN, MLSMR, qHTS, miR-21, miR-30, microRNA, firefly luciferase, FLuc.

Row | SMILES | Potency | activity change, negative = inhibition
1 | CC(=O)N1CCc2cc(CNC(=O)Cc3ccc(F)cc3)ccc21 | 10 µM (active) | –
2 | Cc1ccc(NC(=O)c2ccc(-c3ccccc3)s2)cc1 | 5.04 µM (active) | –
3 | CCc1ccc(C(=O)NCc2cccs2)s1 | 20 µM (active) | –
4 | CCC(=O)Nc1sc(C(=O)Nc2ccccc2)c(C)c1C(=O)OC | 11.3 µM (active) | –
5 | O=C(Nc1sc2c(c1C(=O)NCc1ccco1)CCCC2)c1cc(=O)c2ccccc2o1 | 7.11 µM (active) | –
6 | COCCNC(=O)c1ccc2c(c1)ncn2-c1ccc(F)c(F)c1 | 22.5 µM (active) | –
7 | Cc1cc(N2CCN(C)CC2)nc2ccc(NC(=O)c3ccccc3F)cc12 | 10 µM (active) | –
8 | Cc1ccc(-n2ncc3c(Nc4ccc5c(c4)OCCO5)ncnc32)cc1Cl | 10 µM (active) | –
9 | Cc1ccc2nc(-c3ccc(NC(=O)c4ccc(S(C)(=O)=O)cc4)cc3)sc2c1 | – | -8.74% (inactive)
10 | CCC(CC)C(=O)Nc1nnc(S(=O)(=O)N2CCCCCC2)s1 | – | 10.7% (inactive)
11 | CCC(C)C(=O)N1CCCC(c2nc(-c3cccs3)no2)C1 (stereo not given) | 6.34 µM (active) | –
12 | C/C(=N/NC(=O)c1ccccc1)c1ccc(NC(=O)C(F)(F)F)cc1 | – | -12.5% (inactive)
13 | CC(C)c1cc(C(=O)Nc2cccnc2)no1 | 3.56 µM (active) | –
14 | Cc1ccccc1OCc1nc2c3cnn(-c4ccccc4F)c3ncn2n1 | 20 µM (active) | –
15 | CCCCc1nn2c(=O)cc(COC(=O)c3cccc(NC(=O)c4cccc(C)c4)c3)nc2s1 | 4 µM (active) | –
16 | CC(c1ccccn1)N(C)C(=O)c1ccc2nc(Cc3cccc(Cl)c3)oc2c1 (stereo not given) | 6.34 µM (active) | –
17 | CN(C)c1ccc(CNC(=O)C2COc3ccccc3C2)cc1 (stereo not given) | – | -18.4% (inactive)
18 | CCCOc1ccc(OC(=O)c2ccc(-c3ccc(CCC)cn3)cc2)cc1 | 1.59 µM (active) | –
19 | Cc1ccc(C(=O)Nc2ccc3c(c2)ncn3C)cc1 | 2.83 µM (active) | –
20 | CCOC(=O)C1CCN(C(=O)c2ccc(-n3ccc4ccccc43)s2)CC1 | 11.3 µM (active) | –

Row | SMILES | Potency | activity change, negative = inhibition
21 | CC(C)(C)CC(=O)Nc1nnc(-c2cccs2)s1 | 5.04 µM (active) | –
22 | Cc1ccc2c(Cl)c(C(=O)Nc3ccc4c(c3)OCO4)sc2c1 | 1.59 µM (active) | –
23 | Cc1ccccc1C(=O)Nc1nnc(-c2ccco2)o1 | 12.6 µM (active) | –
24 | COc1ccc(Nc2nc(C)c3ccccc3n2)cc1 | 11.3 µM (active) | –
25 | CCOCCCNC(=O)c1cc2c(=O)n3ccccc3nc2s1 | 11.3 µM (active) | –
26 | Cc1cc(C)c2c(N)c(C(=O)Nc3ccccc3C(F)(F)F)sc2n1 | 11.3 µM (active) | –
27 | CC(=O)c1ccc(Oc2ncnc3c2oc2ccccc23)cc1 | 3.18 µM (active) | –
28 | CCOC(=O)c1cccc(NC(=O)c2cc(CN3CCCC3)on2)c1 | 4.49 µM (active) | –
29 | COc1ccccc1N1CCN(C(=O)c2nc(-c3ccc(C)cc3)n3c2CCCCC3)CC1 | – | 8.55% (inactive)
30 | CN(c1ccccc1)S(=O)(=O)c1nnc(NC(=O)c2ccco2)s1 | – | 0.66% (inactive)
31 | CC(C)(C)C1CCc2nc(NC(=O)Cc3ccc(Cl)cc3)sc2C1 (stereo not given) | – | -15% (inactive)
32 | Cc1ccc(-c2cc(C(=O)NCC3CCCO3)no2)cc1 (stereo not given) | 3.56 µM (active) | –
33 | O=C(NC1CCCCCC1)C1CCN(C(=O)N2CCOc3ccc(Cl)cc32)CC1 | – | -4.96% (inactive)
34 | COc1ccc(CNc2nc(-c3ccco3)nn2C(=O)c2ccccc2Cl)cc1 | 22.5 µM (active) | –
35 | CCC(C)NC(=O)CCCn1c(=O)c2cccn2c2ccccc21 (stereo not given) | – | -2.15% (inactive)
36 | Cc1ccccc1NC(=O)c1cc2c([nH]c1=O)CC(C)(C)CC2=O | 0.634 µM (active) | –
37 | CCc1cc(C(=O)Nc2ccccc2)cs1 | 2.83 µM (active) | –
38 | CCCCN1CCc2c([nH]c3ccccc23)C1=O | 11.3 µM (active) | –
39 | CC(=O)O[C@H]1C[C@@]2(C)[C@@H](C[C@@H](O)[C@H]3[C@@]4(C)CC[C@@H](O)[C@@H](C)C4CC[C@@]32C)/C1=C(\CCC=C(C)C)C(=O)O (stereo not given in full) | – | -1.25% (inactive)
40 | Cc1cccc(NC(=O)Nc2ccc(Br)cc2)n1 | 4.49 µM (active) | –
